# Measurements: the supplement of paper PMC8007513
# Where a name gives a salt, the structure may show the parent alone. ± gives the standard error. Screen size: about 1,300 compounds; about 130 (10%) showed an effect of 50% or more. Only a selection was taken, and strong results are over-represented in it overall.
# Test system: Trichoderma virens ATCC 9645
# Assay: growth yield (OD600) with compound + IPBC relative to untreated control; higher = less growth inhibition
# Details: compound concentration: 100 uM, IPBC concentration: 200 ng/ml
# Method in brief: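 Growth appears as means of duplicate screens, relative to the control containing neither agent. To obtain it, OD600 was read on a BioTek EL800 at 40 h and 72 h. The cultures were 100 μl aliquots in 96-well plates at 30 °C, holding Trichoderma virens ATCC 9645 spores at 15,000 spores ml^−1 in potato dextrose broth, library compounds at 100 μM final, and, in some wells, a biocide at 200 ng ml^−1.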
SMILES,growth yield (40 h),growth yield (72 h)
CC(C)(C(=O)c1cccnc1)c1cccnc1 [Metyrapone] + CCCCNC(=O)OCC#CI [3-iodo-2-propynyl butylcarbamate (IPBC)],87.5 ± 1.4%,87.68 ± 0.84%
CCN(CC)C(=O)N1CCN(C)CC1 [Diethylcarbamazine citrate] + CCCCNC(=O)OCC#CI [3-iodo-2-propynyl butylcarbamate (IPBC)],83.4 ± 2.4%,94.1 ± 1.4%
COc1cc(C(=O)NCc2ccc(OCCN(C)C)cc2)cc(OC)c1OC [Trimethobenzamide hydrochloride] + CCCCNC(=O)OCC#CI [3-iodo-2-propynyl butylcarbamate (IPBC)],90.2 ± 1.3%,91.3 ± 2.8%
CN1CCN(C2=Nc3ccccc3Oc3ccc(Cl)cc32)CC1 [Loxapine succinate] + CCCCNC(=O)OCC#CI [3-iodo-2-propynyl butylcarbamate (IPBC)],71.8 ± 2.2%,91.87 ± 0.84%
Nc1nc2c(ncn2COC(CO)CO)c(=O)[nH]1 [Ganciclovir] + CCCCNC(=O)OCC#CI [3-iodo-2-propynyl butylcarbamate (IPBC)],99.9 ± 16%,98.1 ± 10%
CCN(CC)CCOC(=O)C(c1ccccc1)c1ccccc1 [Adiphenine hydrochloride] + CCCCNC(=O)OCC#CI [3-iodo-2-propynyl butylcarbamate (IPBC)],87.2 ± 1.4%,92.8 ± 1.4%
COc1cnc(NS(=O)(=O)c2ccc(N)cc2)nc1 [Sulfameter] + CCCCNC(=O)OCC#CI [3-iodo-2-propynyl butylcarbamate (IPBC)],101 ± 7.5%,101 ± 3.5%
C#C[C@]1(O)CC[C@H]2[C@@H]3[C@H](C)CC4=C(CCC(=O)C4)[C@H]3CC[C@@]21C [Tibolone] + CCCCNC(=O)OCC#CI [3-iodo-2-propynyl butylcarbamate (IPBC)],80.1 ± 2.9%,90.09 ± 0.1%
CC(=O)OCC(=O)[C@H]1CC[C@H]2[C@@H]3CC[C@H]4C[C@H](O)CC[C@]4(C)[C@H]3C(=O)C[C@]12C [Alfadolone acetate] + CCCCNC(=O)OCC#CI [3-iodo-2-propynyl butylcarbamate (IPBC)],90.1 ± 8.4%,95.4 ± 2.9%
Cc1ccc(-c2cc(C(F)(F)F)nn2-c2ccc(S(N)(=O)=O)cc2)cc1 [Celecoxib] + CCCCNC(=O)OCC#CI [3-iodo-2-propynyl butylcarbamate (IPBC)],57.8 ± 0.64%,78.76 ± 0.73%
Cc1cc(C2CCCCC2)n(O)c(=O)c1 [Ciclopirox ethanolamine] + CCCCNC(=O)OCC#CI [3-iodo-2-propynyl butylcarbamate (IPBC)],3.49 ± 0.32%,2.83 ± 0.32%
CC1(C)O[C@@H]2C[C@H]3[C@@H]4CCC5=CC(=O)CC[C@]5(C)[C@@]4(F)[C@@H](O)C[C@]3(C)[C@]2(C(=O)CCl)O1 [Halcinonide] + CCCCNC(=O)OCC#CI [3-iodo-2-propynyl butylcarbamate (IPBC)],86.9 ± 1.1%,91.77 ± 0.1%
Nc1nc2n[nH]nc2c(=O)[nH]1 [Azaguanine-8] + CCCCNC(=O)OCC#CI [3-iodo-2-propynyl butylcarbamate (IPBC)],7.47 ± 1.1%,12.2 ± 0.21%
"CCN(CC)CCOc1ccc(C(=C(Cl)c2ccccc2)c2ccccc2)cc1 [Clomiphene citrate (Z,E)] + CCCCNC(=O)OCC#CI [3-iodo-2-propynyl butylcarbamate (IPBC)]",3.02 ± 0.16%,2.94%
COc1ccc2c(c1)c(CC(=O)OCC(=O)O)c(C)n2C(=O)c1ccc(Cl)cc1 [Acemetacin] + CCCCNC(=O)OCC#CI [3-iodo-2-propynyl butylcarbamate (IPBC)],74.18 ± 0.16%,84.11 ± 0.21%
CCOC(=O)[C@H](CCc1ccccc1)N[C@@H](C)C(=O)N1[C@H](C(=O)O)C[C@@H]2CCC[C@@H]21 [Ramipril] + CCCCNC(=O)OCC#CI [3-iodo-2-propynyl butylcarbamate (IPBC)],95 ± 3.2%,96 ± 3.9%
CCCCOC(=O)c1ccc(N)cc1 [Butamben] + CCCCNC(=O)OCC#CI [3-iodo-2-propynyl butylcarbamate (IPBC)],53.53 ± 0.16%,70.7 ± 3.4%
Oc1ccc(OCc2ccccc2)cc1 [Monobenzone] + CCCCNC(=O)OCC#CI [3-iodo-2-propynyl butylcarbamate (IPBC)],50.7 ± 6.5%,63 ± 4.3%
COc1ccc(C(=O)NCc2ccc(OCCN(C)C)cc2)cc1OC [Itopride] + CCCCNC(=O)OCC#CI [3-iodo-2-propynyl butylcarbamate (IPBC)],107 ± 1.1%,102%
CCCCN(CCCC)CCCOC(=O)c1ccc(N)cc1 [Butacaine] + CCCCNC(=O)OCC#CI [3-iodo-2-propynyl butylcarbamate (IPBC)],106 ± 9.2%,105 ± 8.7%
Cc1cc2c(cc1S(N)(=O)=O)S(=O)(=O)CCC2 [Meticrane] + CCCCNC(=O)OCC#CI [3-iodo-2-propynyl butylcarbamate (IPBC)],91.8 ± 6.7%,91.7 ± 3.8%

SMILES,growth yield (40 h),growth yield (72 h)
CN(C)CCOC(c1ccccc1)c1ccccc1 [Diphenhydramine hydrochloride] + CCCCNC(=O)OCC#CI [3-iodo-2-propynyl butylcarbamate (IPBC)],87.2 ± 2.1%,94 ± 2.1%
Nc1nc2c(ncn2COCCO)c(=O)[nH]1 [Acyclovir] + CCCCNC(=O)OCC#CI [3-iodo-2-propynyl butylcarbamate (IPBC)],100 ± 3.5%,101 ± 3.5%
CCN(CC)CCNC(=O)c1cc(Br)c(N)cc1OC [Bromopride] + CCCCNC(=O)OCC#CI [3-iodo-2-propynyl butylcarbamate (IPBC)],92.6 ± 14%,93.8 ± 7.5%
CCCCOC(=O)c1ccc(O)cc1 [Butylparaben] + CCCCNC(=O)OCC#CI [3-iodo-2-propynyl butylcarbamate (IPBC)],27.5 ± 1.8%,46.9 ± 3.2%
C[C@]12CC[C@@H]3c4ccc(OC(=O)N(CCCl)CCCl)cc4CC[C@H]3[C@@H]1CC[C@@H]2O [Estramustine] + CCCCNC(=O)OCC#CI [3-iodo-2-propynyl butylcarbamate (IPBC)],97.8 ± 4.5%,98.1 ± 4.7%
CC1(C)O[C@@H]2C[C@H]3[C@@H]4CCC5=CC(=O)C=C[C@]5(C)[C@H]4[C@@H](O)C[C@]3(C)[C@]2(C(=O)CO)O1 [Desonide] + CCCCNC(=O)OCC#CI [3-iodo-2-propynyl butylcarbamate (IPBC)],107 ± 5.9%,103 ± 3.9%
CN(C)CCOc1ccc(/C(=C(/CCCl)c2ccccc2)c2ccccc2)cc1 [Toremifene] + CCCCNC(=O)OCC#CI [3-iodo-2-propynyl butylcarbamate (IPBC)],3.49 ± 0.95%,3.15 ± 0.42%
C#C[C@]1(OC(C)=O)CC[C@H]2[C@@H]3CCC4=C[C@@H](OC(C)=O)CC[C@@H]4[C@H]3CC[C@@]21C [Ethynodiol diacetate] + CCCCNC(=O)OCC#CI [3-iodo-2-propynyl butylcarbamate (IPBC)],80.21 ± 0.16%,92 ± 1.8%
CCCOc1cc(N)ccc1C(=O)OCCN(CC)CC [Propoxycaine hydrochloride] + CCCCNC(=O)OCC#CI [3-iodo-2-propynyl butylcarbamate (IPBC)],86.7%,88.73 ± 0.42%
CN(CCOc1ccc(CC2SC(=O)NC2=O)cc1)c1ccccn1 (configuration not stated) [Rosiglitazone Hydrochloride] + CCCCNC(=O)OCC#CI [3-iodo-2-propynyl butylcarbamate (IPBC)],76.4 ± 7.5%,82.6 ± 6.1%
CC/C(=C(\c1ccccc1)c1ccc(OCCN(C)C)cc1)c1ccccc1 [Tamoxifen citrate] + CCCCNC(=O)OCC#CI [3-iodo-2-propynyl butylcarbamate (IPBC)],3.34 ± 0.48%,3.36 ± 0.63%
CCC1(C)CC(=O)NC1=O (configuration not stated) [Ethosuximide] + CCCCNC(=O)OCC#CI [3-iodo-2-propynyl butylcarbamate (IPBC)],94.8 ± 2.1%,97.85 ± 0.94%
C[C@@H]1CC[C@H]2[C@@H](C)C(=O)O[C@@H]3O[C@@]4(C)CC[C@@H]1[C@]32OO4 [Artemisinin] + CCCCNC(=O)OCC#CI [3-iodo-2-propynyl butylcarbamate (IPBC)],32.4 ± 1.3%,76.3 ± 1.1%
CN(C)CCOC(=O)COc1ccc(Cl)cc1 [Meclofenoxate hydrochloride] + CCCCNC(=O)OCC#CI [3-iodo-2-propynyl butylcarbamate (IPBC)],93.2 ± 3.3%,96.7 ± 2.1%
N[C@@H]1CCCCN(c2c(F)cc3c(=O)c(C(=O)O)cn(C4CC4)c3c2Cl)C1 [Besifloxacin hydrochloride] + CCCCNC(=O)OCC#CI [3-iodo-2-propynyl butylcarbamate (IPBC)],88.5 ± 2.7%,88.1 ± 2.7%
CC(=O)N(CC(C)C(=O)O)c1c(I)cc(I)c(N)c1I (configuration not stated) [Iocetamic acid] + CCCCNC(=O)OCC#CI [3-iodo-2-propynyl butylcarbamate (IPBC)],107 ± 18%,102 ± 11%
CC(C)NNC(=O)c1ccncc1 [Iproniazide phosphate] + CCCCNC(=O)OCC#CI [3-iodo-2-propynyl butylcarbamate (IPBC)],89.3 ± 0.95%,99 ± 0.84%
COc1ccc(C(Cl)=C(c2ccc(OC)cc2)c2ccc(OC)cc2)cc1 [Chlorotrianisene] + CCCCNC(=O)OCC#CI [3-iodo-2-propynyl butylcarbamate (IPBC)],103 ± 17%,101 ± 11%
NNc1nncc2ccccc12 [Hydralazine hydrochloride] + CCCCNC(=O)OCC#CI [3-iodo-2-propynyl butylcarbamate (IPBC)],120 ± 6.8%,125 ± 11%
CCCOc1ccccc1-c1nc2[nH]nnc2c(=O)[nH]1 [Zaprinast] + CCCCNC(=O)OCC#CI [3-iodo-2-propynyl butylcarbamate (IPBC)],87.2 ± 0.79%,98.7 ± 1.1%
